Compound activity deposited in PubChem BioAssay by Buhrlage Lab, Dana-Farber Cancer Institute and Novartis Institutes for BioMedical Research (Cambridge, Mass).
Rows were chosen to be rich in hits. Some 13% of all compounds tested hit in one or more screens of this group.
USP10 block – inhibitors of human USP10 deubiquitinase; Ubiquitin carboxyl-terminal hydrolase 10 (Homo sapiens), Q14694; purified USP10, Ub-rhodamine fluorescence, 60 min; inhibition, % at 20 µM; 47,000 compounds, 1.1% hits
USP7 inh – inhibitors of human USP7 deubiquitinase; Ubiquitin carboxyl-terminal hydrolase 7 (Homo sapiens), Q93009; purified USP7, Ub-rhodamine cleavage fluorescence; 47,000 compounds, 0.3% hits; inhibition, % at 20 µM; AID 1645854, 2021
Target sequence (Q93009 whole entry, looked up): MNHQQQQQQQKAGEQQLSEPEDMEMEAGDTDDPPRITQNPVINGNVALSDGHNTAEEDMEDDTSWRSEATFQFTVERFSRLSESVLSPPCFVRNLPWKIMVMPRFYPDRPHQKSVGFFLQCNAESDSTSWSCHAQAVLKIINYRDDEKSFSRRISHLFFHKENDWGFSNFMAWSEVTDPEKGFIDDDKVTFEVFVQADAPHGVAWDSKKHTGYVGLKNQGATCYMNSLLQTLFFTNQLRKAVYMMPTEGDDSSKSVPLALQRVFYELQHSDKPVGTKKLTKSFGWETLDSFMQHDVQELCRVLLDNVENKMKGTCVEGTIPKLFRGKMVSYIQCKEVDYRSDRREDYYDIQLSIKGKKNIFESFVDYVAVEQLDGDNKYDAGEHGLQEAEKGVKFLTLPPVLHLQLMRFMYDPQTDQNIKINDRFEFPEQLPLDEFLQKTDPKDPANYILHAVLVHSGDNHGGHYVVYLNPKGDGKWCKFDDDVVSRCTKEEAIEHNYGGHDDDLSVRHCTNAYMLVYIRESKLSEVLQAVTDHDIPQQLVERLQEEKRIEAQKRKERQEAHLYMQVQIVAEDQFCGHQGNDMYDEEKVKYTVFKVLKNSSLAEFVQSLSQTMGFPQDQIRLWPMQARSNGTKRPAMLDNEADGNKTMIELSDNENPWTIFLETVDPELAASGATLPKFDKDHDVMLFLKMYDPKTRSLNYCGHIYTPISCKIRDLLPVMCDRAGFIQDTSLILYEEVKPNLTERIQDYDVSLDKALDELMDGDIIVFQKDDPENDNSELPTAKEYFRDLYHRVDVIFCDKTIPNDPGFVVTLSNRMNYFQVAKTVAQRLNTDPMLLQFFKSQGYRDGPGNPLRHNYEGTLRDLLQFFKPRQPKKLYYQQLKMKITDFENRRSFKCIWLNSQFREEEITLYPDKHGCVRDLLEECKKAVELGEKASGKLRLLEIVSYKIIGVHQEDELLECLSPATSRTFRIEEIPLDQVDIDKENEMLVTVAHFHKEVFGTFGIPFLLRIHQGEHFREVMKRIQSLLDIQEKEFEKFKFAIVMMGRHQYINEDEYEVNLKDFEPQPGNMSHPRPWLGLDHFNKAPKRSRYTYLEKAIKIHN
USP8 inh – inhibitors of human USP8 deubiquitinase; Ubiquitin carboxyl-terminal hydrolase 8 (Homo sapiens), P40818; purified USP8, Ub-rhodamine cleavage fluorescence, 30 min; inhibition, % at 20 µM; 47,000 compounds, 4.2% hits; AID 1645853, 2021
USP17 inh – inhibitors of human USP17 deubiquitinase | Ubiquitin carboxyl-terminal hydrolase 17-like protein 5 (Homo sapiens), A8MUK1 | purified USP17, Ub-rhodamine cleavage fluorescence, 3 h | inhibition, % at 50 µM | 47,000 compounds, 6.5% hits
UCHL1 block – inhibitors of human UCHL1 deubiquitinase; Ubiquitin carboxyl-terminal hydrolase isozyme L1 (Homo sapiens), P09936; purified UCHL1, Ub-rhodamine cleavage fluorescence; inhibition, % at 20 µM; 47,000 compounds, 0.2% hits; AID 1645859, 2021
USP30 inh – inhibitors of human USP30 deubiquitinase. inhibition, % at 25 µM. 47,000 compounds, 5.3% hits. purified USP30, Ub-rhodamine cleavage fluorescence
Each line names hits and unclear results; the compound was inactive in the other large screens. No stated cut-off is given here; in the data, active means inhibition above about 30%; inactive means the rest.

Cc1cc(C(=O)N2CC[C@H]3NC(=O)c4ccccc4OCCCCC[C@H]3C2)nc(=O)[nH]1	none
CCCc1cc(NCc2ccccn2)n2nc3nc(C)cc(C)c3c2n1	none
Cc1ccc(NC(=O)Cn2nc3ccc(C(=O)NCc4ccccc4)cn3c2=O)cc1F	USP8 inh 41, USP17 inh 72
Cc1cccc(Nc2nc(N3CCCCC3)nc(N3CCCCC3)n2)c1	USP30 inh 30
Cn1c(=O)c(-c2ccc(C(=O)NCc3ccc4c(c3)OCO4)cc2)nc2cccnc21	USP8 inh 40.0
Fc1cccc(Nc2nc(-c3ccccn3)nc3ccccc23)c1	USP17 inh 43
O=S1(=O)CCN2C(c3ccc4c(c3)CCCC4)=CSC2=N1	none
Cn1c(=O)/c(=C/c2ccccc2)[nH]c(=O)/c1=C/c1ccccc1	USP17 inh 56.3
Cc1cccc(NC(=O)Nc2nnc(CC(=O)NCc3ccccc3)s2)c1	USP17 inh 72.6
CCCNC(=O)c1nnn(-c2cccc3c2CCN(Cc2cccnc2)C3)c1C	none (no result: USP30 inh)
CC1(C(=O)NC2CCCC2)Cn2c(nc3ccccc32)C(=O)N1Cc1ccc(F)cc1 (configuration not stated)	none
Cc1ccc(-n2ccn3cc(-c4ccc(Br)cc4)nc3c2=O)c(C)c1	none
CCOc1ccc(CN2CC[C@@]3(NC(C)=O)CN(C(C)=O)C[C@H]3C2)cc1CO	none
COc1ccc(CN[C@H]2[C@H](O)[C@H](O)C[C@@H]2c2cncnc2)cn1	USP8 inh 35
O=C(Cn1c(=O)n(Cc2ccncc2)c(=O)c2ncccc21)Nc1ccccc1	none
CS(=O)(=O)c1ccc(-c2nnc(NC(=O)c3ccco3)o2)cc1	none
COc1ccc(-c2nc(-c3cc(OC)c(OC)c(OC)c3)no2)cc1	none
Cc1ccc(-n2ncc3c(=O)[nH]c(SCC(=O)NCc4ccco4)nc32)cc1C	USP8 inh 39.5
COc1ccc(OC)c2c(C)cc(N3CCN(S(=O)(=O)c4ccc5c(c4)CCCN5S(C)(=O)=O)CC3)nc12	USP17 inh 98.4, USP30 inh 37.8
COc1cc(N)c(Cl)cc1C(=O)OCC(=O)N1CCc2ccccc2C1	none
CC(C)OC(=O)c1cc2c(ccn2C)n1CC(=O)N1CCN(C(=O)c2ccco2)CC1	none
O=C(Nc1ccccc1N1CCOCC1)C1Cc2ccccc2CN1S(=O)(=O)c1ccccc1F (configuration not stated)	USP8 inh 30.6
Cn1c(CCNC(=O)c2[nH]nc3c2CCc2ccccc2-3)nc2ccccc21	USP8 inh 59, USP17 inh 78
COc1ccc(C(=O)Nc2ccccc2Cc2ccccc2)c(OC)c1	none
Cc1nc(C(=O)NC2CCCCC2)cc2c1[nH]c1ccccc12	none
CN(C)C(=O)N1C[C@@H]2C(=O)N(C)C3(CCN(C(=O)c4cccnc4)CC3)[C@@H]2C1	none
COc1ccc(Cl)cc1NC(=O)c1cc(-c2ccncc2)n[nH]1	none
COc1ccccc1NS(=O)(=O)c1cc(NC(=O)c2cccc(-c3ccc(O)cc3)c2)ccc1C	USP17 inh 35, USP30 inh 30
Cc1cccc(-n2ncc(C(=O)Nc3cccc(F)c3)c2-n2cccc2)c1	USP30 inh 33.8
CCOc1ccc(N2C(=O)c3ccccc3C2C(=O)NCc2ccccc2OC)cc1 (configuration not stated)	USP17 inh 35, USP30 inh 52
COc1cc2[nH]c(=O)n(CCC(=O)N3CCN(c4ccc([N+](=O)[O-])cc4)CC3)c(=O)c2cc1OC	none
CC(=O)Nc1ccc(NC(=O)c2cc(-c3cc(C)cc(C)c3O)n[nH]2)cc1	USP17 inh 35, USP30 inh 62
COc1ccc(NC(=O)[C@H](C)NC(=O)c2cc3c(OC)cccc3[nH]2)cc1Cl	USP10 block 51.4, USP7 inh 38.7, USP8 inh 97.8, USP17 inh 85.8, USP30 inh 69.9
Nc1c(C(=O)NCCc2ccccc2)nnn1-c1ccc(F)cc1	USP17 inh 61.4
O=C(NCCc1ccncc1)c1nc2c(o1)CN(CC1CC1)C2	none
CC1CCN(S(=O)(=O)c2cccn(CC(=O)NCC3CCCO3)c2=O)CC1 (configuration not stated)	none
Cc1cc(C(=O)Nc2ccc3nc(N4CCN(c5ncccn5)CC4)cc(C)c3c2)ccc1[N+](=O)[O-]	USP17 inh 73
O=C(CSc1nc2cc(C(F)(F)F)ccc2s1)NCC(=O)c1ccccc1	USP10 block 45, USP7 inh 59, USP8 inh 32, USP17 inh 91
CC(C)CC(=O)Nc1ccc(N2CCN(C3CCCCC3)C2=O)nc1	none
CCOC(=O)c1cc2c(ccn2C)n1CC(=O)N(Cc1ccccc1)c1ccccc1	USP8 inh 55.3
Cc1ccc2c(C(=O)CN3CCN(Cc4ccccc4)CC3)c(C)[nH]c2c1	none
Cc1ccc2nc(N3C(=O)c4oc5ccccc5c(=O)c4C3c3ccc(C)o3)sc2c1 (configuration not stated)	USP17 inh 40.4, USP30 inh 41.0
O=C(Cn1c(=O)n(Cc2ccc3c(c2)OCO3)c(=O)c2ncccc21)NCc1ccco1	USP17 inh 49
COc1ccccc1CC(CC(=O)Nc1cc(C)ccc1C)C(=O)O (configuration not stated)	none
CC(=O)Nc1ccc(C2=CSC3=NS(=O)(=O)CCN23)cc1	USP30 inh 32
COc1ccc(Cl)cc1C(=O)OCC(=O)NC1CCCc2ccccc21 (configuration not stated)	none
CC(=O)N1CCc2cc(Br)cc(S(=O)(=O)Nc3cc(C)cc(C)c3)c21	USP17 inh 47
Cc1ccc(-c2nc3nc(C)cc(N4CCC(C)CC4)n3n2)cc1	USP17 inh 55.7 (no result: USP7 inh, USP30 inh)
CCN(CCCNC(=O)CCc1nnc2n(Cc3ccc(C)cc3)c(=O)c3ccccc3n12)c1cccc(C)c1	none
COc1ccccc1NC(=O)CCc1nc(CSc2nc3ccccc3o2)no1	none
Cn1c(SCCOc2ccc(Cl)cc2)nnc1-c1ccc2c(c1)OCCO2	USP30 inh 54
Cc1ccc(C(=O)NCC(=O)Nc2nc3ccccc3[nH]2)cc1	USP17 inh 42
O=C(CSc1nc2ccsc2c(=O)n1Cc1ccccc1)Nc1ccccc1C(F)(F)F	USP17 inh 55 (no result: USP30 inh)
Cc1cc(C)c2c(n1)sc1c(=O)n(CC(=O)Nc3cccc(Cl)c3)cnc12	USP17 inh 41
Cc1c(C(=O)Nc2ccc(Oc3ccccc3)cc2)nnn1-c1cccc(Cl)c1	none
